From PubChem BioAssay AID1628 (Sanford-Burnham Center for Chemical Genomics, 2009)
In all, about 190,000 compounds went through this assay and about 930 (0.49%) were called active. This is one part of the list. Potency and affinity values are given separately. Values without a mark were called inactive.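 How the source made its calls: active means z-score of insulin promoter reporter brightness in nuclei below -3 at 5 µM, with at least 500 cells counted; inconclusive means wells with under 500 cells, flagged as toxic or sparse; inactive means the rest.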

Assay: decrease of insulin promoter-GFP reporter – imaging, high-content screening, mouse beta cells (AID 1628)
Settings: MIN6 insulin promoter GFP reporter, at 5 µM, active compounds read low

| SMILES | z-score |
| --- | --- |
| COCCN(CCOC)Cc1c(C)[nH]c2c(C)c(C)ccc2c1=O | 0.72 |
| COC(=O)c1cc2c(-c3ccccc3)c(C)c3ccccn3c-2c1C(=O)OC | 4.22 |
| Cc1ccc(/C=[N+](\[O-])c2ccc(N(C)C)cc2)c2nsnc12 | 4.9 |
| CCOC(=O)N1CCC(NC2CCCCCCC2)CC1 | 0.8 |
| CS(=O)(=O)Nc1ccc(C(=O)Nc2ccccc2C(=O)N2CCCC2)cc1 | -4.1 (active) |
| CC(=O)NCCN=C(C)c1sc2ccccc2c1O | -3.06 (active) |
| Cc1cc(C)c2nc(NNC(=O)c3ccc(S(=O)(=O)N4CCc5ccccc5C4)cc3)sc2c1 | -5.92 (active) |
| O=c1c2cccc3c(N4CCOCC4)ccc(c32)c2nc3ccccc3n12 | 9.75 |
| CO/N=C/c1ccc(N2CCN(C(=O)c3ccc(F)cc3)CC2)c([N+](=O)[O-])c1 | -5.66 (active) |
| CCn1c(SCC(=O)Nc2cc(OC)c(OC)c(OC)c2)nnc1-c1cccs1 | -4.1 (active) |
| Cc1ccc2nc(/C(C#N)=C\c3ccc(N4CCOCC4)o3)[nH]c2c1 | 15.9 |
| Cc1cc(C)n(-c2ccc(OCC(=O)O)nn2)n1 | 3.33 |
| Cc1ccc(-c2cn3cccnc3n2)cc1 | 2.84 |
| COc1ccc(/C=C2\CC/C(=C\c3ccc(OC)cc3OC)C2=O)c(OC)c1 | 5.49 |
| COCCN1CN(S(=O)(=O)c2ccccc2)c2nc3ccccc3nc21 | 3.14 |
| Cc1nc2ccccc2n1CC(=O)NCc1ccccc1 | -3.91 (active) |
| N#Cc1nc(N2CCOCC2)nc(N2CCOCC2)n1 | 3.26 |
| Cc1cc(NC(=O)C2CC(=O)OC2c2ccccc2)no1 (stereo not drawn) | -4.4 (active) |
| CC(C)Cn1c(=O)c2c(nc3n2CCCN3CCc2ccccc2)n(C)c1=O | -4.13 (active) |
| C/C(=C\c1ccccc1)CN1CCN(c2ccccc2)CC1 | 1.49 |

| SMILES | z-score |
| --- | --- |
| O=C(c1ccco1)N1CCN(C(=O)c2cc3sccc3n2Cc2ccccc2)CC1 | -3.22 (active) |
| NC(=O)c1ccc(NC(=O)COC(=O)c2c3c(nc4ccccc24)/C(=C\c2cccs2)CCC3)cc1 | -3.07 (active) |
| COc1cc(C2C(C#N)=C(C)NC3=C2C(=O)CC(C)(C)C3)ccc1O (stereo not drawn) | -4.47 (active) |
| COc1ccc(N(CCN2C(=O)c3ccccc3C2=O)C(=O)c2cccc([N+](=O)[O-])c2)cc1 | 3.09 |
| CC(Cc1c[nH]c2ccccc12)C(=O)O (stereo not drawn) | 0 |
| CCCSc1nc2sc3c(c2c(=O)[nH]1)CCN(Cc1ccccc1)C3 | 7.3 |
| COc1ccc(NC(=O)CSc2nnc(-c3cccs3)n2C)cc1OC | 3.55 |
| Cc1nc2c(c(=O)n1Cc1ccccc1Cl)c1nc3ccccc3nc1n2Cc1ccco1 | -5.21 (active) |
| COc1cccc(-c2cc3nc4c(c(N5CCC6(CC5)OCCO6)n3n2)CCC4)c1 | -3.88 (active) |
| CC1(C)NC(=O)N(CCCCOc2ccc3c(c2)CCC3)C1=O | -1.15 |
| O=c1c2ccccc2nc(-c2ccco2)n1/N=C/c1ccco1 | 2.3 |
| CCOC(=O)C1=C(C)NC(=O)NC1c1ccc(N2CCC(c3ccccc3)=N2)cc1 (stereo not drawn) | 4.29 |
| C=CCN1C(=O)/C(=C\C=C2\N(C)c3ccccc3C2(C)C)SC1=S | 15.4 |
| CCOC(=O)N1CCN(/C=C(\C#N)c2nc3ccccc3s2)CC1 | 3.47 |
| CCOC(=O)N1CCN(C(=O)c2cc(S(=O)(=O)N3CCCC3)cn2C)CC1 | 3.05 |
| COc1ccccc1NC(=O)COC(=O)C1CC2C=CC1C2 (stereo not drawn) | 3.01 |
| CCSc1ccc(C(=O)Nc2ccc(Br)cn2)cc1[N+](=O)[O-] | 1.11 |
| Fc1ccc(-c2nnc3ccc(N4CCc5ccccc5C4)nn23)cc1 | -3.5 (active) |
| c1nc(N2CCNCC2)c2sc3nc(N4CCOCC4)c4c(c3c2n1)CCC4 | -3.71 (active) |
| CCOc1ccc(-n2c(=O)c3c4c(sc3n(CC(=O)NCC3CCCO3)c2=O)CCC4)cc1 (stereo not drawn) | 1.12 |

| SMILES | z-score |
| --- | --- |
| C=CCNC(=O)c1c2c(nc3ccccc13)-c1ccccc1CC2 | 4.54 |
| CCC(=O)OCC(=O)c1c(N)n(Cc2ccccc2)c(=O)n(C)c1=O | 3.29 |
| O=C(c1ccc2c(c1)OCO2)N1CCc2ccccc2C1 | -0.76 |
| Cc1ccc(NC(=O)CCn2cccc2)cc1Cl | 3.23 |
| CCN(CC)c1ccc(C=C(c2nnnn2-c2ccccc2)c2nnnn2-c2ccccc2)cc1 | 4.4 |
| Clc1ccc(CSc2nnc(/C=C/c3ccccc3)o2)cc1 | -4.41 (active) |
| COc1ccccc1CC(=O)NC1CC(C)(C)NC(C)(C)C1 | 3.65 |
| COc1cc(-c2cc(=O)c3ccccc3o2)ccc1O | -1.08 |
| CN(C)c1ccc(/C=C(\C#N)C(=O)Nc2nc3c(s2)CCN(Cc2ccccc2)C3)cc1 | 15.1 |
| COc1ccc2nc(NC(=O)c3cccc(OCc4c(C)noc4C)c3)sc2c1 | -3.94 (active) |
| c1ccc(CSc2ccc(-c3ccccn3)nn2)cc1 | 4.07 |
| CCn1c(SCC(=O)N2CCCC2)nnc1-c1ccc(N)cc1 | 1.98 |
| Cc1cccc(-n2nnc(C(=O)NCc3ccccc3Cl)c2N)c1 | 1.52 |
| O=C(c1ccc2c(c1)OCO2)N1CCCC(c2ccccc2)C1 (stereo not drawn) | -3.99 (active) |
| CC(C)c1ccc(/C=N/NC(=O)c2cccc(Cl)c2)cc1 | -3.75 (active) |
| N=c1c2c(n(Cc3ccc(F)cc3)c3c1CCC3)CCC2 | -5.9 (active) |
| CCN1CCN(c2cc(C)c3cc(NC(=O)Cc4ccccc4OC)ccc3n2)CC1 | -4.89 (active) |
| O=c1c(-c2ccccc2)coc2cc(O)ccc12 | 0.33 |
